The first assay concerns the target CIRBP. Kind of assay: pooled miR-30 sensor sort-seq; sequence = guide strand. The following applies: shRNA.
For TAGTAGTCTCTGGAGCCTCCGT, the sensor-assay potency score (higher = more potent) is -1.12.

TCACTGTAGCCACCACTCTGAC: the sensor-assay potency score (higher = more potent) was -1.45.

In turn, ATCCTTAGCGTCGTCAATGTTC registered a sensor-assay potency score (higher = more potent) of -1.29.

On to TGTCGTAACTGTCTCTGTAGGA, for which the sensor-assay potency score (higher = more potent) amounted to 0.291.

TGAGAAGACCTGCTCCAGCGAC: the sensor-assay potency score (higher = more potent) is -1.23.

Regarding TAACTGTCTCTGTAGGACCCGC, the sensor-assay potency score (higher = more potent) was -0.935.

Sequence TTCAGAGATCTGTCCGTACTTT showed a sensor-assay potency score (higher = more potent) of 0.15.

On to AACTGTCGTAACTGTCTCTGTA, for which the sensor-assay potency score (higher = more potent) came out at 0.0143.

In another assay the target is CLCN5. The description is as above. Conditions: shRNA.
The sequence TTCCTGTATTTGTTGAAGCAGT registered a sensor-assay potency score (higher = more potent) of -0.859.

For the sequence TTTGCTTGTGTTGAAACGGTTC, the sensor-assay potency score (higher = more potent) was -0.272.

TTTATTGGTAATCTCTCGGTGC: the sensor-assay potency score (higher = more potent) stood at 0.182.

Consider TATAGCACCAACAGCCATGCTA, for which the sensor-assay potency score (higher = more potent) was -0.0804.

The sequence TGCTATAGCACCAACAGCCATG had a sensor-assay potency score (higher = more potent) of -1.3.

The sequence TCTTATGAGCAAACTCTTCTTT yielded a sensor-assay potency score (higher = more potent) of -0.0775.

For the sequence TTTAACACATCCTTTTTGGTAA, the sensor-assay potency score (higher = more potent) was -0.176.

On to TAGCTGACCTCTTCAAGGCTGA, for which the sensor-assay potency score (higher = more potent) was -0.234.

TCAAACCAGCTAACGAACCTGA showed a sensor-assay potency score (higher = more potent) of -0.258.

Turning to TTTGTCTCTCTCTTCAAAGGTG, the sensor-assay potency score (higher = more potent) is -0.196.

Sequence TTCCACAGTCATACTGTCCTGA yielded a sensor-assay potency score (higher = more potent) of 0.719.

For TTTCATCACATCCATTGCCAGG, the sensor-assay potency score (higher = more potent) is -1.34.

Sequence TTGAGGGGAAAATAGTAGCTGA had a sensor-assay potency score (higher = more potent) of -0.729.

As for TTAAGTCTGTCATCCAATGAGC, the sensor-assay potency score (higher = more potent) was -1.29.

For TTGATAACCAGAGTCCACTTAC, the sensor-assay potency score (higher = more potent) was -0.327.

The sequence TATAGTAATGACAATTTTCAGT registered a sensor-assay potency score (higher = more potent) of -0.57.

TTGAAATCATCATAGGTCCCTA yielded a sensor-assay potency score (higher = more potent) of -0.0127.

On to TTTTATTGGTAATCTCTCGGTG, for which the sensor-assay potency score (higher = more potent) was -0.249.

Turning to TATATGCTTTAACACATCCTTT, the sensor-assay potency score (higher = more potent) is -1.04.

Regarding TATAACAGGATACTTGCCCAAC, the sensor-assay potency score (higher = more potent) was -1.3.

AAAAGCATCACTCACACTGTGA gave a sensor-assay potency score (higher = more potent) of -0.413.

A further assay addresses CLDN16. The description is as above. Conditions: shRNA.
The sequence TCTGCAGTAATCATCAACGCTC displayed a sensor-assay potency score (higher = more potent) of -0.0383.

For TTAAAAAGATATAAGCAGCAGG, the sensor-assay potency score (higher = more potent) is -0.367.

The sequence TAGAATATCTGCAGTAATCATC registered a sensor-assay potency score (higher = more potent) of -0.742.

TAGAACGTTCCACATACACATC returned a sensor-assay potency score (higher = more potent) of -1.34.

In the case of TTTGTGACGCATTCCCACCAGA, the sensor-assay potency score (higher = more potent) is -0.822.

Turning to AAGAATAATACAAACAGGCTGT, the sensor-assay potency score (higher = more potent) was 0.277.

TACATTTTGGCCGTCTCTGTGC: the sensor-assay potency score (higher = more potent) is -0.539.

For TTCTCTCAGGTCCAACATCTTT, the sensor-assay potency score (higher = more potent) is -1.61.

AAATATATTGTGCAAAACCAAA registered a sensor-assay potency score (higher = more potent) of -1.81.

In the case of TTTACTTTTTCTCACGCCCTGC, the sensor-assay potency score (higher = more potent) was -0.567.

In turn, AATATCTGCAGTAATCATCAAC showed a sensor-assay potency score (higher = more potent) of -0.661.

Values taken from the OligoGym collection.
Note: reference of the scale not given here.
